# Most compounds without a hit are left out; they make up all but 1.2% or so of the library.
# RGS16-Gao: RGS16-Galphao interaction regulator (human); 0.38% of 220,000 active; binding response (% of control), % at 10 µM; O15492+P09471; bead-based flow cytometry RGS16-Galphao binding, fluorescence; actives lie on both sides;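 note: Galphao activated by GDP with aluminum fluoride before binding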
# GSH bead fluor: compound fluoresces at 488/530 nm on GSH beads; GSH beads flow cytometry, compound fluorescence 488/530 nm; active compounds read high; fluorescence (KMESF) at 10 µM; 0.25% of 190,000 active; AID 1776; in the data active = fluorescence above about 89;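 note: glutathione beads carrying GST-tagged Bcl family fusion proteins plus one bare bead set; values are compound well signal with DMSO vehicle wells as background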
# RGS8-Gao: human RGS8-Galphao interaction regulation. multiplexed bead flow cytometry, RGS8-Galphao binding; actives lie on both sides. P09471. response (percent of control binding), % at 10 µM. 0.34% of 220,000 active; in the data active = response below about 60% or above about 140%; inactive = in between;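 note: Galphao activated as the GDP aluminium fluoride complex binding bead-coupled RGS8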
# Target sequence (P09471 whole entry, looked up): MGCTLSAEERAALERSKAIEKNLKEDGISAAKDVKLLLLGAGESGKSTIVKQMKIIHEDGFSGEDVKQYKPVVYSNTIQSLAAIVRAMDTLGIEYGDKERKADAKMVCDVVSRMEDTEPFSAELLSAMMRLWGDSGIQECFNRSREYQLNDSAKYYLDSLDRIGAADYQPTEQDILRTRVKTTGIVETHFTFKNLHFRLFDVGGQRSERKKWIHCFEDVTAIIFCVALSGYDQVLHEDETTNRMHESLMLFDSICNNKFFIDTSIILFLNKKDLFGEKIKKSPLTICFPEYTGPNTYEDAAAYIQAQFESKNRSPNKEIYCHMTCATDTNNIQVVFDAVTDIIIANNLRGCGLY
# RGS7-Gao reg: modulates binding of RGS7 to human Galphao | P09471 | Multiplexed bead flow cytometry; actives lie on both sides | binding response (% of control), % at 10 µM | 0.35% of 220,000 active; in the data active = binding response below about 49% or above about 150%; inconclusive = no clear call, values can overlap the other calls; inactive = in between;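 note: fluorescent Galphao held in activated GDP-AlF4 state binding bead-coupled RGS7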
# Avidin fluor: avidin bead compound fluorescence profile | fluorescence (KMESF) at 10 µM | 0.38% of 220,000 active | Avidin beads, compound fluorescence 488/530 nm, flow cytometry; active compounds read high | AID 1775; in the data active = fluorescence above about 47
# RGS4-Gao reg: modulates binding of RGS4 to human Galphao; P09471; Multiplexed bead flow cytometry; actives lie on both sides; binding response (% of control), % at 10 µM; 0.33% of 220,000 active; in the data active = binding response below about 49% or above about 150%; inactive = in between;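 note: fluorescent Galphao activated with aluminum fluoride binding bead-coupled RGS4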
# RGS4-Gao HTS: regulators of human RGS4-Galphao interaction; shares compounds with RGS16-Gao; multiplexed bead flow cytometry, RGS–Galpha-o binding; RGS4–Galpha-o binding response, % at 10 µM; 99% of 1,600 active; AID 1504;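 note: fluorescently labeled Galpha-o bound to GDP with aluminium fluoride binding biotinylated RGS beads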
# Biotin-avidin: counter-screen: compounds disrupting biotin binding to avidin beads. shares compounds with RGS16-Gao. streptavidin beads, fluorescein-biotin binding, flow cytometry. inhibition, % at 10 µM. 1,700 tested, under 10 active. AID 1783;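 active = inhibition above 50%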;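 note: median green fluorescence of gated singlet beads compared with DMSO control wells; 0% = DMSO wells and 100% = complete loss of bead fluorescence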
# RGS8-Gao confirm: confirmation of regulators of human RGS8-Galphao interaction; shares compounds with RGS16-Gao; bead-based flow cytometry RGS8-Galphao binding, fluorescence; actives lie on both sides; binding response (% of control), % at 10 µM; 3% of 1,700 active; AID 1836; in the data active = binding response below about 72% or above about 130%; inactive = in between;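 note: Galphao activated as GDP AlF4 complex before binding bead RGS8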
# RGS7-Gao single: confirmation of regulators of human RGS7-Galphao interaction; 7.8% of 1,700 active; shares compounds with RGS16-Gao; bead-based flow cytometry RGS7-Galphao binding; actives lie on both sides; response (percent of control binding), % at 10 µM; in the data active = response below about 75% or above about 130%; inactive = in between;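 note: fluorescent Galphao activated with GDP and aluminum fluoride binding bead-coupled RGS7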
# RGS16-Gao conf: RGS16-Galphao interaction regulation, single point confirmation; shares compounds with RGS16-Gao; bead-based flow cytometry, RGS16-Galphao binding; actives lie on both sides; response (% of control binding), % at 10 µM; 4% of 1,700 active; AID 1838; in the data active = response below about 74% or above about 130%; inactive = in between;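 note: Galphao activated as the GDP aluminium fluoride complex binding bead-coupled RGS16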
# RGS4-Gao single: confirmation of regulators of human RGS4-Galphao interaction; shares compounds with RGS16-Gao; RGS4-Galphao binding, multiplexed bead flow cytometry; actives lie on both sides; binding response (% of control), % at 10 µM; 4% of 1,700 active; AID 1840; in the data active = binding response below about 74% or above about 130%; inactive = in between
# RGS19-Gao conf: confirmation of regulators of human RGS19-Galphao interaction; shares compounds with RGS16-Gao; bead-based flow cytometry RGS19-Galphao binding; actives lie on both sides; 5% of 1,700 active; response (percent of control binding), % at 10 µM; AID 1841; in the data active = response below about 50% or above about 160%; inactive = in between;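 note: 100% = no compound control and 0% = blank background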
# Target sequence (P09471 whole entry, looked up): as above
# Target sequence (P49795 whole entry, looked up): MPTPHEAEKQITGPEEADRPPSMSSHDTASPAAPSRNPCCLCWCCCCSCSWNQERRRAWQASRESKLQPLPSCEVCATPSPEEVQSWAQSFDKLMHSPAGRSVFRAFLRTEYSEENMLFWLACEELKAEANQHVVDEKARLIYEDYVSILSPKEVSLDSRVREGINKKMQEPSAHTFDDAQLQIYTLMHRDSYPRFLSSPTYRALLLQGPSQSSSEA
# * = called active by the depositor; i = inactive; u = inconclusive; x = not tested or not shown; [ ] = remark or other dose. Unless noted, the rule behind the calls is not given here.
SMILES,RGS16-Gao,GSH bead fluor,RGS8-Gao,RGS7-Gao reg,Avidin fluor,RGS4-Gao reg,Biotin-avidin,RGS8-Gao confirm,RGS7-Gao single,RGS16-Gao conf,RGS4-Gao single,RGS19-Gao conf,others
O=C1CC(=O)CC(c2ccccc2)C1,110.1,17,100.4,96.1,9,101.6,x,x,x,x,x,x,
O=C(Nc1ccc(S(=O)(=O)N2CCOCC2)cc1)c1ccc(Cl)cc1,98.8,x,98.5,u,20,98.4,x,x,x,x,x,x,
CCC1CCC(c2nnc(-c3ccc(Br)cc3)o2)CC1 (stereo unspecified),13.3*,9,71.5,85.7,7,89.3,-0.4,99.2,101.7,98.8,100.4,90.8,RGS4-Gao HTS=89.3*
O=c1c2ccccc2c2ccccc2c(=O)n1Cc1ccco1,108.1,19,102.7,102.1,34,101.0,x,x,x,x,x,x,
O=C(C(c1ccccc1)c1ccccc1)N1CCN(CCN2C(=O)c3cccc4cccc(c34)C2=O)CC1,102.9,9,101.8,x,6,102.5,-1.1,99.7,95.8,103.2,97.3,127.2,
N#CC1=C(N)Oc2n[nH]c(-c3cccnc3)c2C1c1ccc([N+](=O)[O-])o1 (stereo unspecified),107.1,8,102.3,97.8,26,102.7,x,x,x,x,x,x,
Cc1cc(OC(=O)c2ccc(S(=O)(=O)N3CCCC3)cc2)c([N+](=O)[O-])c(=O)[nH]1,289.5,18,142.4*[activator],109.7,11,112.3,-0.2,102.6,100.5,101.9,99.8,91.2,RGS4-Gao HTS=112.3*
CCOC(=O)Cc1nc2cc(Cl)ccc2o1,112.8,9,101.2,97.5,9,95.0,x,x,x,x,x,x,
CC1CCCC(NC(=O)CCCn2c(=O)[nH]c3cc(Cl)ccc3c2=O)C1C (stereo unspecified),204.1*[activator],36,110.1,175.7*[activator],100*,212.4*[activator],1.0,104.8,102.2,105.3,104.4,107.0,
O=c1[nH]nc(SCc2nnc(-c3ccc([N+](=O)[O-])cc3)o2)n1C1CCCCC1,99.7,x,100.4,u,4,102.5,x,x,x,x,x,x,
CCOc1ccc(C2=Nn3c(nnc3-c3ccccc3OC)SC2)cc1,98.6,11,99.3,99.5,10,99.3,x,x,x,x,x,x,
CC(=O)Nc1ncc2c(n1)CC(c1ccco1)CC2=O (stereo unspecified),98.8,26,97.6,93.7,14,97.1,x,x,x,x,x,x,
COc1ccc(CC2CCOC2=O)cc1 (stereo unspecified),-30.9*,37,91.6,96.5,10,94.4,-1.1,102.0,106.2,103.8,104.9,93.7,RGS4-Gao HTS=94.4*
O=C(Cc1n[nH]c(=O)[nH]c1=O)N/N=C/c1ccccc1,102.7,9,104.2,101.7,21,102.6,x,x,x,x,x,x,
Cc1cc(C)n(C(N)=NC(=O)c2ccc([N+](=O)[O-])cc2)n1,35.7,x,53.8*,u,1,34.9*,0.7,99.2,95.3,98.7,98.3,98.4,
CCOc1cc(/C=N\Nc2ccc([N+](=O)[O-])cc2)ccc1OCC(=O)Nc1ccc(C)c(C)c1,92.7,16,98.5,95.2,32,93.5,x,x,x,x,x,x,
CCC(C)(C)NC(=O)CN(C(=O)c1snc(C(N)=O)c1N)c1ccc2c(c1)OCCO2,96.8,24,99.4,100.6,29,97.3,x,x,x,x,x,x,
CNC(=S)N1N=C(c2ccc(Br)cc2)CC1c1ccc(N(C)C)cc1 (stereo unspecified),103.5,16,102.0,u,9,103.7,x,x,x,x,x,x,
O=C(c1cccc(F)c1)N1CCC(N2CCCCCC2)CC1,112.0,11,105.2,104.6,21,112.6,x,x,x,x,x,x,
O=C(O)C[C@@H]1C(=O)O[C@@H]2C(COC(=O)c3cc(O)c(O)c(O)c3)O[C@@H](OC(=O)c3cc(O)c(O)c(O)c3)[C@@H](OC(=O)c3cc(O)c(O)c4c3[C@H]1[C@H](O)C(=O)O4)[C@H]2OC(=O)c1cc(O)c(O)c(O)c1 (stereo partly specified),42.6,x,38.1*,u,6,2.5*,-0.4,39.0*,-11.7*,38.6*,-0.5*,41.7*,
Cc1ccccc1-n1c(SCC(=O)NC(N)=O)nc2sc(-c3ccccc3)cc2c1=O,-3.3*,4,65.3,78.9,8,80.8,0.9,102.5,102.9,106.3,104.0,104.2,RGS4-Gao HTS=80.8*
Cc1nn(C(C)c2n[nH]c(=S)n2-c2cccc(Cl)c2)c(C)c1[N+](=O)[O-] (stereo unspecified),100.3,63,101.6,106.7,8,101.7,x,x,x,x,x,x,
CCn1nc(C)c(CNC(=O)c2cc(COc3ccc(F)cc3Cl)on2)c1C,102.3,x,102.4,u,6,103.1,x,x,x,x,x,x,
COc1ccc(/C=N/NC(=O)C2(C)NC(C)(C)Cc3ccccc32)cc1 (stereo unspecified),107.9,22,99.6,103.7,11,99.2,x,x,x,x,x,x,
O=[N+]([O-])c1cc2c(cc1/C=N/n1c(-c3ccccn3)n[nH]c1=S)OCO2,-3.6*,2,72.2,83.7,6,85.7,1.9,94.7,115.3,85.7,98.1,75.6,RGS4-Gao HTS=85.7*
SMILES,RGS16-Gao,GSH bead fluor,RGS8-Gao,RGS7-Gao reg,Avidin fluor,RGS4-Gao reg,Biotin-avidin,RGS8-Gao confirm,RGS7-Gao single,RGS16-Gao conf,RGS4-Gao single,RGS19-Gao conf,others
COc1ccc(Cn2c(=O)[nH]c3cc(C(=O)NCCCOC(C)C)ccc3c2=O)cc1,104.0,26,101.2,99.0,10,97.8,x,x,x,x,x,x,
Cc1nc2ccccc2c(=O)n1/N=C/c1ccncc1,x,31,x,135.2,x,132.0,0.2,102.3,112.2,103.2,106.3,109.4,
CCC(=O)NC(c1ccc(C)cc1)c1cc([N+](=O)[O-])c2cccnc2c1O (stereo unspecified),13.3,9,57.7*,71.9,1,67.6,0.3,89.4,89.1,84.8,95.1,41.6*,RGS4-Gao HTS=67.6*
Cc1[nH]n(-c2ccccc2)c(=O)c1/C=N/Nc1nncc(-c2ccccc2)n1,x,17,x,x,x,x,1.1,95.2,89.3,91.0,93.0,58.6,
CCn1nnc(NC(=O)CSc2ccc(Cl)cc2)n1,x,34,x,x,x,x,-0.5,96.8,90.0,100.0,92.7,114.3,
O=C1c2ccccc2C(=O)N1CCc1ccccn1,i,24,152.9*[activator],117.0,3,127.3,1.0,102.2,99.6,99.4,97.9,54.3,RGS4-Gao HTS=127.3*
O=C(CSc1nnc(-c2cnccn2)n1Cc1ccco1)c1ccc2ccccc2c1,19.0*,31,21.5*,25.3*,2,29.2*,1.3,102.9,104.4,105.4,104.9,110.8,
Nc1ccc2nc(-c3ccc(N)c(Cl)c3)[nH]c2c1,102.3,12,102.0,101.5,7,100.8,x,x,x,x,x,x,
